# Assay results taken from PubChem BioAssay (EPA / NIEHS).
# Inconclusive results are not listed. Active and inactive are the calls of the source. How the source made its calls, unless noted: active means hit-call score of the fitted dose curve at least 0.9, where 1 is the maximum; inconclusive means response in the unintended direction; inactive means score below 0.9.
# What was measured:
# [1] = ATG_TAL_CIS: Attagene CIS-FACTORIAL HepG2 Assay for human TAL Basal Promoter (AID 2282966; active means hit-call score of the fitted dose curve at least 0.9, where 1 is the maximum; inactive means score below 0.9;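 further: background control endpoint measuring basal TAL promoter reporter mRNA not a specific factor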); settings: HepG2 Attagene cis-factorial TAL promoter reporter; actives raise or lower the signal
# Outline: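 RT-PCR plus capillary electrophoresis quantifies reporter mRNA induction in transiently transfected HepG2 cells after 24 h chemical treatment. DMSO serves as negative control and baseline for bidirectional fitting.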
# [2] = ATG_TGFb_CIS: Attagene CIS-FACTORIAL HepG2 Assay for human Transforming Growth Factor (TGF) (AID 2282967; active means hit-call score of the fitted dose curve at least 0.9, where 1 is the maximum; inactive means score below 0.9); settings: HepG2 Attagene CIS TGFb reporter, mRNA transcription; actives raise or lower the signal
# Outline: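 HepG2 cells transiently transfected with cis-promoter-driven multiple reporter units measure endogenous TF activity; reporter mRNA quantified at 24 h by RT-PCR, FAM labeling, HpaI digestion and capillary electrophoresis. Bidirectional fit vs DMSO.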
# [3] = ATG_VDRE_CIS: Attagene CIS-FACTORIAL HepG2 Assay for human Vitamin D Receptor Element (VDRE) (AID 2282968; active means hit-call score of the fitted dose curve at least 0.9, where 1 is the maximum; inactive means score below 0.9); settings: HepG2 VDRE cis-reporter transcription, actives raise or lower the signal
# Outline: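 Reporter mRNA induction, quantified by capillary electrophoresis of fluorescently labelled RT-PCR products, was read 24 h after dosing HepG2 cells carrying transiently transfected cis-regulated reporter units; gain or loss relative to DMSO.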
# [4] = biological target: Estrogen receptor (Homo sapiens) (UniProt P03372); assay: ATG_ERa_TRANS: Attagene TRANS-FACTORIAL HepG2 Assay for human Estrogen Receptor alpha (ERa) (AID 2282970); settings: HepG2 Attagene TRANS ERa GAL4 reporter, mRNA
# Chain of Estrogen receptor (Homo sapiens) (P03372 whole entry, looked up, the tested form may be a part): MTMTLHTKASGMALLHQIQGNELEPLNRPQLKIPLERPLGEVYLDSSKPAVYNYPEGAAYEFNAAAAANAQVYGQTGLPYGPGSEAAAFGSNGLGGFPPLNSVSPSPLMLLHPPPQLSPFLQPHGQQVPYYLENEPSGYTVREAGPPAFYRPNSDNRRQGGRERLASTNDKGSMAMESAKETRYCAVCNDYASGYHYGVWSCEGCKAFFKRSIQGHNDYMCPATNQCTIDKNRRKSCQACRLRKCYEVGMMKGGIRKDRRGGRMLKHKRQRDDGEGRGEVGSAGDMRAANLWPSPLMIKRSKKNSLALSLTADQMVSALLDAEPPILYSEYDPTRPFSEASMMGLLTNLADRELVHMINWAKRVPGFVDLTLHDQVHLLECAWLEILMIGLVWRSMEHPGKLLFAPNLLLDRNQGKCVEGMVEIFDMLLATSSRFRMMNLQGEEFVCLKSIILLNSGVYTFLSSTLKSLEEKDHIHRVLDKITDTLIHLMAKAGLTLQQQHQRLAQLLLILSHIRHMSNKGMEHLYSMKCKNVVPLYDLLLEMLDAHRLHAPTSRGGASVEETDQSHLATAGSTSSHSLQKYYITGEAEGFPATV
# Outline: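 Cells: HepG2, transiently transfected. Construct: GAL4-UAS reporter units regulated by exogenous NR-Gal4 chimeras. Time: 24 h. Detection: reporter mRNA by RT-PCR, capillary electrophoresis, fluorescence. Baseline: DMSO, upward fitting.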
# [5] = biological target: X-box-binding protein 1 (Homo sapiens) (UniProt P17861); assay: ATG_Xbp1_CIS: Attagene CIS-FACTORIAL HepG2 Assay for human X-box Binding Protein 1 (XBP1) (AID 2282972; active means hit-call score of the fitted dose curve at least 0.9, where 1 is the maximum; inactive means score below 0.9); settings: HepG2 XBP1 cis-element reporter, Attagene multiplex; actives raise or lower the signal
# Chain of X-box-binding protein 1 (Homo sapiens) (P17861 whole entry, looked up): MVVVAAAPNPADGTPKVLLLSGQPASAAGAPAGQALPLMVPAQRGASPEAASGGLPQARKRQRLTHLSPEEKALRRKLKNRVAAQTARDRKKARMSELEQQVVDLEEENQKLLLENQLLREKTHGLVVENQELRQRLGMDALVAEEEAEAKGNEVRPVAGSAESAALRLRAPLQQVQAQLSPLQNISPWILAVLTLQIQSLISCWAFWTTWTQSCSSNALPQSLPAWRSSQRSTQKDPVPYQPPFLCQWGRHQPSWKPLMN
# Outline: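 HepG2 cells transiently transfected with cis-regulated multiple reporter transcription units; endogenous transcription factor activity measured 24 hours after chemical dosing. Reporter mRNA quantified by RT-PCR, 6-FAM primer extension, HpaI digestion and capillary electrophoresis; bidirectional fitting versus DMSO.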
# [6] = ATG_M_19_TRANS: Attagene TRANS-FACTORIAL HepG2 Assay for M19 Transcription Factor (Internal Marker) (AID 2282974); settings: HepG2 Attagene TRANS-FACTORIAL M19 internal marker reporter
# Outline: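 HepG2 transiently transfected with GAL4-UAS multiplex reporter constructs, exposed 24 h; reporter RNA quantified by RT-PCR, 6-FAM labeling, HpaI digestion and capillary electrophoresis; internal background marker fitted upward versus DMSO.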
# [7] = biological target: Oxysterols receptor LXR-alpha (Homo sapiens) (UniProt Q13133); assay: ATG_LXRa_TRANS: Attagene TRANS-FACTORIAL HepG2 Assay for human Liver X Receptor alpha (LXRa) (AID 2282980); settings: HepG2 Attagene TRANS reporter, LXRa transactivation
# Chain of Oxysterols receptor LXR-alpha (Homo sapiens) (Q13133 whole entry, looked up, the tested form may be a part): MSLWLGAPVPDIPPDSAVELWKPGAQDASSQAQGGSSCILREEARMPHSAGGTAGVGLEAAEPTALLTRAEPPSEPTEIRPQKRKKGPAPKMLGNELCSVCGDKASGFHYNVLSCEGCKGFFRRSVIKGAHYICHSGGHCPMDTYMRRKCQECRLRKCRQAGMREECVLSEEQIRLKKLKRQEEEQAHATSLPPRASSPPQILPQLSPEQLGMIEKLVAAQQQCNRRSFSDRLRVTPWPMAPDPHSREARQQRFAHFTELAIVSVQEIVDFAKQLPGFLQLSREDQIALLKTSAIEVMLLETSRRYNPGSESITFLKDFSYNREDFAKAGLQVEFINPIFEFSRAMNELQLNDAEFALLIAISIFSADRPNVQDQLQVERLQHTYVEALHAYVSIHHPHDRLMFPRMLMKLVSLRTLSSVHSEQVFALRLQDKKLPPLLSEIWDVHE
# Outline: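 Chemical-induced reporter mRNA measured by RT-PCR with fluorescent labelling and capillary electrophoresis after 24 h dosing of transiently transfected HepG2 cells expressing exogenous NR-Gal4 chimeras; increases scored against DMSO baseline.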
# [8] = biological target: Oxysterols receptor LXR-beta (Homo sapiens) (UniProt P55055); assay: ATG_LXRb_TRANS: Attagene TRANS-FACTORIAL HepG2 Assay for human Liver X Receptor beta (LXRb) (AID 2282981); settings: HepG2 Attagene TRANS GAL4-LXRb reporter, mRNA
# Chain of Oxysterols receptor LXR-beta (Homo sapiens) (P55055 whole entry, looked up, the tested form may be a part): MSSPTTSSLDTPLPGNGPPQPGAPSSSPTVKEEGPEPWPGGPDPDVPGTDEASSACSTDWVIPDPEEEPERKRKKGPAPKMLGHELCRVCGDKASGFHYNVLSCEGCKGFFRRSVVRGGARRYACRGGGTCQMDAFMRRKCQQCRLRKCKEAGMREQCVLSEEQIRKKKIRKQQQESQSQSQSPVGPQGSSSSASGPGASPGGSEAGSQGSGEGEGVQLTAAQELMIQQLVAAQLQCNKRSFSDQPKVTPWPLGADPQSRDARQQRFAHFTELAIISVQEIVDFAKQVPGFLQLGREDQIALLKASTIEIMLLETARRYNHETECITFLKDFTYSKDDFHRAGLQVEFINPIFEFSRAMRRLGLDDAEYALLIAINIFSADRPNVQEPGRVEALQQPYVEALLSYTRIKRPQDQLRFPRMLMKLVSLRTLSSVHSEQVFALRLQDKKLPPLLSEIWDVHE
# Outline: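 Transient transfection HepG2 (multiplexed RTUs, GAL4-UAS); NR-Gal4 chimera; 24 h exposure; RNA → RT-PCR → 6-FAM primer extension → HpaI → CE; increase vs DMSO.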
# [9] = ATG_M_32_TRANS: Attagene TRANS-FACTORIAL HepG2 Assay for M32 Transcription Factor (Internal Marker) (AID 2282984); settings: HepG2 Attagene TRANS M32 internal marker reporter;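 further: transcript level of a background control reporter unit measured by RT-PCR and capillary electrophoresis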
# Outline: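 Measures reporter mRNA induction in human HepG2 liver cells after 24 h chemical treatment. Transcripts from transiently transfected GAL4-UAS reporter units are amplified, fluorescently labelled and sized by capillary electrophoresis; gain of signal relative to DMSO.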
# [10] = biological target: Nuclear receptor subfamily 4 group A member 2 (Homo sapiens) (UniProt P43354); assay: ATG_NURR1_TRANS: Attagene TRANS-FACTORIAL HepG2 Assay for human Nuclear Receptor Related Protein 1 (NURR1) (AID 2282985); settings: HepG2 Attagene TRANS reporter, mRNA readout
# Chain of Nuclear receptor subfamily 4 group A member 2 (Homo sapiens) (P43354 whole entry, looked up, the tested form may be a part): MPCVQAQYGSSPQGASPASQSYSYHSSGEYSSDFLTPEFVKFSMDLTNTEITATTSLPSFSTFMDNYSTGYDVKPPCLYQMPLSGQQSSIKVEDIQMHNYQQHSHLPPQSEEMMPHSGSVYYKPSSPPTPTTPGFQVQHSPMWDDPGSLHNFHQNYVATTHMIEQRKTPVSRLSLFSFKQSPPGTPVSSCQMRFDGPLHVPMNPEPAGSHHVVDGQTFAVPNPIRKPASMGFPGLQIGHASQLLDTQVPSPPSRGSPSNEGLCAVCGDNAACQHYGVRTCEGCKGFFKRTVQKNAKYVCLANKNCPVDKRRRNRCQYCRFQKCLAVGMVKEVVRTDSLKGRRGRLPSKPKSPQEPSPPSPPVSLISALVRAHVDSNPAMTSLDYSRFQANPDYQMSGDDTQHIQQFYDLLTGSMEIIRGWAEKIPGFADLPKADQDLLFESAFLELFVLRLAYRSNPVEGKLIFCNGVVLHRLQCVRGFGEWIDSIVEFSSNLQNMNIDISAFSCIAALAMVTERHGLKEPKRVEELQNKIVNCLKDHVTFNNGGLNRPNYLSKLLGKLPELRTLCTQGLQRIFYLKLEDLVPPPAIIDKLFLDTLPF
# Outline: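 Transient transfection of HepG2, human liver cells, with multiple GAL4-UAS reporter transcription units. Cells dosed 24 h, RNA isolated, reverse-transcribed, PCR-amplified, FAM-labelled, HpaI-digested, sized by capillary electrophoresis. DMSO served as negative control.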
# [11] = biological target: Transcriptional activator Myb (Homo sapiens) (UniProt P10242); assay: ATG_Myb_CIS: Attagene CIS-FACTORIAL HepG2 Assay for human Myeloblastosis (Myb) Proto-Oncogene Transcription Factor (AID 2282986; active means hit-call score of the fitted dose curve at least 0.9, where 1 is the maximum; inactive means score below 0.9); settings: HepG2 Attagene CIS-FACTORIAL Myb reporter transcription; actives raise or lower the signal
# Chain of Transcriptional activator Myb (Homo sapiens) (P10242 whole entry, looked up): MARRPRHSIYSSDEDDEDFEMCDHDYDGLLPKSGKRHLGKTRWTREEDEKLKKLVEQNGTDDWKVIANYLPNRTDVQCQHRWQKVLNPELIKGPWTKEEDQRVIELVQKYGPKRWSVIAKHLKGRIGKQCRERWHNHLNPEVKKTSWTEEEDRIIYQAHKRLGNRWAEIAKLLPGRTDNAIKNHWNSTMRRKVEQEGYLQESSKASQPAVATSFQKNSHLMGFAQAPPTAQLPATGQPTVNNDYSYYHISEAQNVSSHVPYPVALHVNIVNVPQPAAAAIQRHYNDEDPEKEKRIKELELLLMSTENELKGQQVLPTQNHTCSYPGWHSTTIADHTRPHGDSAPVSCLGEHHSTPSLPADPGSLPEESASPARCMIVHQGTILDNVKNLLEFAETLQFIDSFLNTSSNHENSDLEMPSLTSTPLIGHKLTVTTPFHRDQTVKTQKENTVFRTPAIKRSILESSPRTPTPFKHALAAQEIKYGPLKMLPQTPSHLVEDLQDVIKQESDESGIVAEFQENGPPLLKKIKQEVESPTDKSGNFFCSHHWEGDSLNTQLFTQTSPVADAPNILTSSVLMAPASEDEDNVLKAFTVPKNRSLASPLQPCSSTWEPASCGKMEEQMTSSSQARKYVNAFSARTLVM
# Outline: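 Transiently transfected HepG2 cells carrying a multiplexed cis-promoter reporter set report endogenous Myb activity after 24 h compound exposure. Reporter mRNA is read by RT-PCR with capillary electrophoresis of fluorescent products, fitted bidirectionally against DMSO.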
# [12] = biological target: Nuclear receptor subfamily 1 group I member 3 (Homo sapiens) (UniProt Q14994); assay: ATG_CAR_TRANS: Attagene TRANS-FACTORIAL HepG2 Assay for human Constitutive Androstane Receptor (CAR) (AID 2282969); settings: HepG2 Attagene TRANS-FACTORIAL CAR reporter;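 further: activators raise reporter mRNA above DMSO so AC50 marks induction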
# Chain of Nuclear receptor subfamily 1 group I member 3 (Homo sapiens) (Q14994 whole entry, looked up, the tested form may be a part): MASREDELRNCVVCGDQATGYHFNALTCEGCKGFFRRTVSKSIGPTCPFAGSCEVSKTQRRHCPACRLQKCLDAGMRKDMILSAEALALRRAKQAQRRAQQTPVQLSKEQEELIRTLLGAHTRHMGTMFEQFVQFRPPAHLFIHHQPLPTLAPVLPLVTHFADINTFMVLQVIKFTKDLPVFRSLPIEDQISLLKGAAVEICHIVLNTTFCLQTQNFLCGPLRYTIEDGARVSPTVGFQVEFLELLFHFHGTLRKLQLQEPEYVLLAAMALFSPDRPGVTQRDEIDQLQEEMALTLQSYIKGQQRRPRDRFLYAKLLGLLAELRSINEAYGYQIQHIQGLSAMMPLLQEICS
# Outline: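 Readout is reporter mRNA induction, quantified by fluorescent primer extension and capillary electrophoresis after RT-PCR. Cells were HepG2 transiently carrying chimeric NR-Gal4 constructs with GAL4-UAS reporters, treated for 24 h; activity scored upward from DMSO.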
# [13] = ATG_GAL4_TRANS: Attagene TRANS-FACTORIAL HepG2 Assay for GAL4 (Internal Marker) (AID 2282976); settings: HepG2 Attagene TRANS GAL4 internal marker reporter
# Outline: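 In transfected human HepG2 liver cells dosed 24 h, GAL4 reporter mRNA serves as a baseline marker. Detection by RT-PCR with fluorescent capillary electrophoresis, activity fitted upward relative to DMSO.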
# [14] = ATG_M_06_TRANS: Attagene TRANS-FACTORIAL HepG2 Assay for M06 Transcription Factor (Internal Marker) (AID 2282983); settings: HepG2 Attagene TRANS M06 internal marker reporter;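 further: reporter transcript level by RT-PCR then capillary electrophoresis fluorescence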
# Outline: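 Cells: HepG2, transient multi-reporter transfection. Exposure: 24 h. Detection: RT-PCR, 6-FAM labelling, HpaI digestion (2 h, 37 °C), capillary electrophoresis. Baseline: DMSO.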
# [15] = biological target: Nuclear respiratory factor 1 (Homo sapiens) (UniProt Q16656); assay: ATG_NRF1_CIS: Attagene CIS-FACTORIAL HepG2 Assay for human Nuclear Respiratory Factor 1 (NRF1) Orphan Gene (AID 2282987; active means hit-call score of the fitted dose curve at least 0.9, where 1 is the maximum; inactive means score below 0.9); settings: HepG2 NRF1 cis-element reporter, Attagene multiplex; actives raise or lower the signal
# Chain of Nuclear respiratory factor 1 (Homo sapiens) (Q16656 whole entry, looked up): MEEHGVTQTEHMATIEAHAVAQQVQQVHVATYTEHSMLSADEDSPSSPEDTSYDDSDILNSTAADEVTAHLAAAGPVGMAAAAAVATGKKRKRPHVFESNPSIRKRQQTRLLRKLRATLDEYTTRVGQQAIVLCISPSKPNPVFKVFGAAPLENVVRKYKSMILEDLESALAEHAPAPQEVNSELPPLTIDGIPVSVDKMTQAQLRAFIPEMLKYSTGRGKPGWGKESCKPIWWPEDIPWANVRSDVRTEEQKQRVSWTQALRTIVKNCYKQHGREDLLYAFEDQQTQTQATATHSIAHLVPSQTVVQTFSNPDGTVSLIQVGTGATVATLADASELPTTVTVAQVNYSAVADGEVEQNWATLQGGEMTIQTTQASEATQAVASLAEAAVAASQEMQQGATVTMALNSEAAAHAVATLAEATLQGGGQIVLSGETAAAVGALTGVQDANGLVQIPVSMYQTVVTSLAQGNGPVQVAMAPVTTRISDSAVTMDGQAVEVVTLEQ
# Outline: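 HepG2 cells transiently transfected with multiple cis-regulated reporter units, exposed 24 h. Reporter mRNAs measured by RT-PCR, fluorescent labelling, HpaI digestion and capillary electrophoresis; bidirectional fitting against DMSO.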
# [16] = biological target: Hepatocyte nuclear factor 4-alpha (Homo sapiens) (UniProt P41235); assay: ATG_HNF4a_TRANS: Attagene TRANS-FACTORIAL HepG2 Assay for human Hepatocyte Nuclear Factor 4 alpha (HNF4a) (AID 2282982); settings: HepG2 HNF4a transactivation reporter, mRNA readout
# Chain of Hepatocyte nuclear factor 4-alpha (Homo sapiens) (P41235 whole entry, looked up, the tested form may be a part): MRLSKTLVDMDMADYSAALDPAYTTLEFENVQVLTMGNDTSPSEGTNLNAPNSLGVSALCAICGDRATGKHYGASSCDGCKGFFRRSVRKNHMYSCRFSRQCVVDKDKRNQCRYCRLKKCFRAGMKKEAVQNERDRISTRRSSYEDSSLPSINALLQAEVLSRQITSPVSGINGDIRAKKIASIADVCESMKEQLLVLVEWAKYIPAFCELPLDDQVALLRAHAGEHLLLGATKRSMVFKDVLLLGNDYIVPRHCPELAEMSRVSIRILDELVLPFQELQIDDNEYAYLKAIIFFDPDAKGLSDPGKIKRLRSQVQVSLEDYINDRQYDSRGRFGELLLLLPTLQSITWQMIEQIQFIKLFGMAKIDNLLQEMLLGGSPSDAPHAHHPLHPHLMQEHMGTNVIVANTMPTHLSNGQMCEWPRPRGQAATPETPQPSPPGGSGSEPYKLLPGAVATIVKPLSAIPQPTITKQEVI
# Outline: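 Readout is fluorescent reporter-transcript fragments resolved by capillary electrophoresis after RT-PCR from HepG2 cells dosed for 24 h. Cells carried transfected GAL4-UAS reporter constructs measuring exogenous NR-GAL4 chimera activity; DMSO served as baseline.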
# [17] = biological target: Steroid hormone receptor ERR1 (Homo sapiens) (UniProt P11474); assay: ATG_ERRa_TRANS: Attagene TRANS-FACTORIAL HepG2 Assay for human Estrogen-Related Receptor alpha (ERRa) (AID 2282971); settings: HepG2 Attagene TRANS reporter, ERRa transactivation
# Outline: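 Reporter transcripts from ERRa-Gal4 chimera activity measured in transiently transfected human HepG2 cells 24 hours after dosing, using RT-PCR with 6-FAM primer extension, HpaI digestion and capillary electrophoresis; DMSO is baseline.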
# [18] = biological target: Estrogen-related receptor gamma (Homo sapiens) (UniProt P62508); assay: ATG_ERRg_TRANS: Attagene TRANS-FACTORIAL HepG2 Assay for human Estrogen-Related Receptor gamma (ERRg) (AID 2282977); settings: HepG2 Attagene TRANS reporter, ERRg transactivation;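 further: hits increase reporter signal over DMSO so potencies reflect activators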
# Outline: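 HepG2 cells transiently transfected with multiplexed GAL4-UAS reporter units driven by chimeric NR-Gal4 proteins; 24 h exposure. Reporter mRNA quantified by RT-PCR, fluorescent labelling, HpaI digestion and capillary electrophoresis; gain of signal vs DMSO.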
# [19] = biological target: Glucocorticoid receptor (Homo sapiens) (UniProt P04150); assay: ATG_GR_TRANS: Attagene TRANS-FACTORIAL HepG2 Assay for human Glucocorticoid Receptor (GR) (AID 2282978); settings: HepG2 Attagene TRANS GR reporter, mRNA transcription;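 further: activators score as hits since higher reporter transcript over DMSO is fitted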
# Outline: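 HepG2 cells transiently transfected with GAL4-UAS reporter units and exogenous GR-Gal4 chimera, dosed 24 h. Reporter mRNA by RT-PCR, FAM labeling, HpaI digest and capillary electrophoresis; gain-of-signal fit versus DMSO.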
# [20] = biological target: Bile acid receptor (Homo sapiens) (UniProt Q96RI1); assay: ATG_FXR_TRANS: Attagene TRANS-FACTORIAL HepG2 Assay for Farnesoid X Receptor (FXR) (AID 2282979); settings: HepG2 Attagene TRANS FXR-GAL4 reporter transcription;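 further: hits raise reporter mRNA above DMSO so AC50 marks FXR activation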
# Chain of Bile acid receptor (Homo sapiens) (Q96RI1 whole entry, looked up, the tested form may be a part): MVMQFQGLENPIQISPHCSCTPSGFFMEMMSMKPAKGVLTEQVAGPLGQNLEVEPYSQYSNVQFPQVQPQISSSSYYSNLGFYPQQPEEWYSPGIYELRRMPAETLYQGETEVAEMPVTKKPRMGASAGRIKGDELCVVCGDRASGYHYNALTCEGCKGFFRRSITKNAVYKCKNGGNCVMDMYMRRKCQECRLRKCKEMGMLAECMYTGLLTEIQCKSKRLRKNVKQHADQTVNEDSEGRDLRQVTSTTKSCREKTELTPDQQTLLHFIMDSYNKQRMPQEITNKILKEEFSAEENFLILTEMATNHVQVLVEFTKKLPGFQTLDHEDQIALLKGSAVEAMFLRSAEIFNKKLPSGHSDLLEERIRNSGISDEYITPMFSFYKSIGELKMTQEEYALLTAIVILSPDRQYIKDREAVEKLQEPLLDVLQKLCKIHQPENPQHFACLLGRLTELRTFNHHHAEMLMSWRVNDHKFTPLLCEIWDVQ
# Outline: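 Reporter transcripts from transfected HepG2 cells were measured 24 h after dosing, using RT-PCR with capillary electrophoresis of 6-FAM-labelled fragments. The read-out reflects activity of exogenous FXR-Gal4 chimera on GAL4-UAS units, with induction relative to DMSO.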
structure (smiles),measurement,setting,value
C=C(C)C(=O)O[C@H]1C[C@@H]2CC[C@@]1(C)C2(C)C,outcome,[1],inactive
same,AC50,[2],143 µM (active)
same,outcome,[3],inactive
same,AC50,[4],38 µM (active)
same,outcome,[5],inactive
same,outcome,[6],inactive
same,AC50,[7],27.5 µM (active)
same,outcome,[8],inactive
same,outcome,[9],inactive
same,outcome,[10],inactive
same,outcome,[11],inactive
CCCc1ccccc1O,outcome,[1],inactive
same,outcome,[2],inactive
same,outcome,[3],inactive
same,outcome,[12],inactive
same,outcome,[13],inactive
same,outcome,[7],inactive
same,outcome,[14],inactive
same,outcome,[10],inactive
same,outcome,[11],inactive
same,outcome,[15],inactive
C=CC(=O)OCC(O)COc1ccccc1 (configuration not stated),outcome,[1],inactive
same,outcome,[2],inactive
same,AC50,[3],26.2 µM (active)
same,outcome,[12],inactive
same,AC50,[5],24.3 µM (active)
same,outcome,[8],inactive
same,outcome,[16],inactive
same,outcome,[14],inactive
same,outcome,[10],inactive
same,outcome,[11],inactive
c1ccc(CCCc2ccccn2)cc1,outcome,[1],inactive
same,AC50,[2],148 µM (active)
same,AC50,[3],42.9 µM (active)
same,outcome,[4],inactive
same,outcome,[17],inactive
same,outcome,[5],inactive
same,outcome,[18],inactive
same,outcome,[8],inactive
same,outcome,[16],inactive
same,outcome,[14],inactive
same,outcome,[9],inactive
same,outcome,[10],inactive
same,outcome,[11],inactive
same,outcome,[15],inactive
CCCCC(CC)COCCC#N (configuration not stated),outcome,[1],inactive
same,outcome,[2],inactive
same,outcome,[3],inactive
same,outcome,[12],inactive
same,outcome,[5],inactive
same,outcome,[19],inactive
same,outcome,[14],inactive
same,outcome,[9],inactive
same,outcome,[10],inactive
same,outcome,[11],inactive
same,outcome,[15],inactive
Cc1cccc(C)c1C,outcome,[1],inactive
same,outcome,[2],inactive
same,outcome,[3],inactive
same,outcome,[12],inactive
same,outcome,[5],inactive
same,outcome,[20],inactive
same,outcome,[14],inactive
same,outcome,[9],inactive
same,outcome,[11],inactive
same,outcome,[15],inactive
CC(=O)O[C@]1(C(C)=O)CC[C@H]2[C@@H]3C[C@H](C)C4=CC(=O)CC[C@]4(C)[C@H]3CC[C@@]21C,outcome,[1],inactive
same,outcome,[2],inactive
same,AC50,[3],17.1 µM (active)
same,outcome,[4],inactive
same,outcome,[5],inactive
same,outcome,[13],inactive
same,outcome,[20],inactive
same,outcome,[7],inactive
same,outcome,[8],inactive
same,outcome,[14],inactive
same,AC50,[10],16.8 µM (active)
same,outcome,[11],inactive
same,outcome,[15],inactive
CC(CCO)CCc1ccccc1 (configuration not stated),outcome,[1],inactive
same,outcome,[2],inactive
same,outcome,[3],inactive
same,AC50,[4],25.2 µM (active)
same,outcome,[5],inactive
same,outcome,[6],inactive
same,outcome,[19],inactive
same,outcome,[20],inactive
same,outcome,[7],inactive
same,outcome,[14],inactive
same,outcome,[9],inactive
same,outcome,[10],inactive
same,outcome,[11],inactive
Nc1cc(Cl)c(O)c(Cl)c1,outcome,[1],inactive
same,outcome,[2],inactive
same,AC50,[3],70.7 µM (active)
same,outcome,[4],inactive
same,outcome,[17],inactive
same,outcome,[6],inactive
same,outcome,[18],inactive
same,outcome,[7],inactive
same,outcome,[8],inactive
same,AC50,[16],100 µM (active)
same,outcome,[9],inactive
same,outcome,[10],inactive
same,outcome,[11],inactive
same,outcome,[15],inactive
ClCCCl,outcome,[1],inactive
same,outcome,[2],inactive
same,outcome,[3],inactive
same,outcome,[12],inactive
same,outcome,[5],inactive
same,outcome,[14],inactive
same,outcome,[10],inactive
same,outcome,[11],inactive
same,outcome,[15],inactive
Cc1ccc(C=O)cc1,outcome,[1],inactive
same,outcome,[2],inactive
same,outcome,[3],inactive
same,outcome,[4],inactive
same,outcome,[5],inactive
same,outcome,[6],inactive
same,outcome,[13],inactive
same,outcome,[20],inactive
same,outcome,[8],inactive
same,outcome,[10],inactive
same,outcome,[11],inactive
same,outcome,[15],inactive
